Values joined by “and” are separate entries in the source; they are usually repeats but may differ in a detail not shown here. Identical values can stand only once. Records with an inconclusive call do not appear. Active and inactive are the calls of the source. Unless noted, calls follow the shape of the dose curve; as a rule, active = well fitted curve in the direction sought with a large enough effect; inconclusive = small, poorly fitted or top-dose-only effect, or another doubt; inactive = no such curve, though single readings can be large; an effect the other way counts as inactive or inconclusive.
How the values were obtained:
[1] = Primary qHTS for inhibitors of nuclear receptor binding SET domain protein 2 (NSD2) in an isogenic RCH-ACV NSD2 p.E1099K mutant (9B) (AID 1645876); also: nearly all actives have a fitted effect of over 70% in size; also: potency is read from the fitted curve at half-maximal effect
[2] = Primary qHTS for inhibitors of nuclear receptor binding SET domain protein 2 (NSD2) in an RCH-ACV wild type WT cells (2C) (AID 1645877); also: nearly all actives have a fitted effect of over 70% in size; also: potency is read from the fitted curve at half-maximal effect
[3] = target: Rap guanine nucleotide exchange factor 3 (Homo sapiens) (UniProt O95398); test: Confirmatory qHTS for antagonist of cAMP-regulated guanine nucleotide exchange factor 3 (EPAC1) (AID 1645880); also: potency is read from the fitted curve at half-maximal effect; nearly all actives have a fitted effect of over 55% in size
Method in brief: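 Nucleotide exchange uses 100 nM EPAC1, 250 nM RAP1B-BODIPY-GDP and 50 uM GDP, with compounds in a concentration-titration series. After 5 min at room temperature, fluorescence (480 nm ex/540 nm em) is read every 5 min for 30 min. Data are normalized to control ATA and DMSO.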

[4] = target: Rap guanine nucleotide exchange factor 3 (Homo sapiens) (UniProt O95398); test: Confirmatory qHTS for agonist of cAMP-regulated guanine nucleotide exchange factor 3 (EPAC1) (AID 1645881);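 also: EPAC1 catalysed release of BODIPY-GDP from Rap1B seen as fluorescence loss; 100% = effect of cAMP agonist control; nearly all actives have a fitted effect of over 75% in size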
[5] = target: Rap guanine nucleotide exchange factor 4 (Homo sapiens) (UniProt Q8WZA2); test: Confirmatory qHTS for antagonist of cAMP-regulated guanine nucleotide exchange factor 4 (EPAC2) (AID 1645885); also: nearly all actives have a fitted effect of over 25% in size; also: potency is read from the fitted curve at half-maximal effect; as to activity change, negative = inhibition: % is scaled to controls: 0 for no effect and ±100 for the full control effect
[6] = target: Rap guanine nucleotide exchange factor 3 (Homo sapiens) (UniProt O95398); test: Counterscreen qHTS for antagonist of cAMP-regulated guanine nucleotide exchange factor 3 (EPAC1) (AID 1645888);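 also: fluorescence loss as bound BODIPY-GDP is released from Rap1B; % of control where 0% means no effect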
Method in brief: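 Rap1B–BODIPY-GDP (250 nM) with 50 uM GDP; compounds pin-transferred to 9.74 nM–152 uM final (activator) or from 7.32 nM upwards (inhibitor). Fluorescence Ex/Em 480/540 nm read at 5 and 30 min, then after adding cAMP or buffer, at room temperature.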

[7] = target: Rap guanine nucleotide exchange factor 4 (Homo sapiens) (UniProt Q8WZA2); test: Confirmatory qHTS for agonist of cAMP-regulated guanine nucleotide exchange factor 4 (EPAC2) (AID 1645884);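 also: nucleotide exchange releases bodipy-GDP from Rap1 and this lowers its fluorescence; % is scaled to controls: 0 for no effect and ±100 for the full control effect; nearly all actives have a fitted effect of over 65% in size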
[8] = target: Catechol O-methyltransferase (Homo sapiens) (UniProt P21964); test: Confirmatory Screen for Target Class Profiling of Small Molecule Inhibitors of Methyltransferases (AID 1745852; calls by dose curve; also: potency is read from the fitted curve at half-maximal effect; as to activity change, negative = inhibition: % is scaled to controls: 0 for no effect and ±100 for the full control effect); conditions: MTase-Glo luminescence, SAH detection, recombinant enzyme; measured here: COMT max response; stronger effect = lower value
[9] = target: Guanidinoacetate N-methyltransferase (Homo sapiens) (UniProt Q14353); test: as above; conditions: activity change, negative = inhibition: at 57.3 µM (top of the series) unless noted
[10] = target: Nicotinamide N-methyltransferase (Homo sapiens) (UniProt P40261); test: as above; conditions: MTase-Glo luminescence, SAH detection, recombinant enzyme; measured here: NNMT max response; stronger effect = lower value
[11] = target: Phenylethanolamine N-methyltransferase (Homo sapiens) (UniProt P11086); test: as above; conditions: MTase-Glo luminescence, SAH detection, recombinant enzyme; measured here: PNMT max response; stronger effect = lower value
Chain of Phenylethanolamine N-methyltransferase (Homo sapiens) (P11086 whole entry, looked up): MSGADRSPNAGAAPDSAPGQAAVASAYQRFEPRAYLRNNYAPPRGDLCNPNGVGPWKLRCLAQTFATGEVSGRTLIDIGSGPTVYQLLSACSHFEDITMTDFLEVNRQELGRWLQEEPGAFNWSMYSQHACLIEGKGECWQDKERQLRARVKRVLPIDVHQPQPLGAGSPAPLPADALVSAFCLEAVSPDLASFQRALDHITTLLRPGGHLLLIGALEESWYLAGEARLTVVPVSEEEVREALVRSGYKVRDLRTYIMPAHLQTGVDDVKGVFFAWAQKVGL

Chain of Rap guanine nucleotide exchange factor 3 (Homo sapiens) (O95398 whole entry, looked up): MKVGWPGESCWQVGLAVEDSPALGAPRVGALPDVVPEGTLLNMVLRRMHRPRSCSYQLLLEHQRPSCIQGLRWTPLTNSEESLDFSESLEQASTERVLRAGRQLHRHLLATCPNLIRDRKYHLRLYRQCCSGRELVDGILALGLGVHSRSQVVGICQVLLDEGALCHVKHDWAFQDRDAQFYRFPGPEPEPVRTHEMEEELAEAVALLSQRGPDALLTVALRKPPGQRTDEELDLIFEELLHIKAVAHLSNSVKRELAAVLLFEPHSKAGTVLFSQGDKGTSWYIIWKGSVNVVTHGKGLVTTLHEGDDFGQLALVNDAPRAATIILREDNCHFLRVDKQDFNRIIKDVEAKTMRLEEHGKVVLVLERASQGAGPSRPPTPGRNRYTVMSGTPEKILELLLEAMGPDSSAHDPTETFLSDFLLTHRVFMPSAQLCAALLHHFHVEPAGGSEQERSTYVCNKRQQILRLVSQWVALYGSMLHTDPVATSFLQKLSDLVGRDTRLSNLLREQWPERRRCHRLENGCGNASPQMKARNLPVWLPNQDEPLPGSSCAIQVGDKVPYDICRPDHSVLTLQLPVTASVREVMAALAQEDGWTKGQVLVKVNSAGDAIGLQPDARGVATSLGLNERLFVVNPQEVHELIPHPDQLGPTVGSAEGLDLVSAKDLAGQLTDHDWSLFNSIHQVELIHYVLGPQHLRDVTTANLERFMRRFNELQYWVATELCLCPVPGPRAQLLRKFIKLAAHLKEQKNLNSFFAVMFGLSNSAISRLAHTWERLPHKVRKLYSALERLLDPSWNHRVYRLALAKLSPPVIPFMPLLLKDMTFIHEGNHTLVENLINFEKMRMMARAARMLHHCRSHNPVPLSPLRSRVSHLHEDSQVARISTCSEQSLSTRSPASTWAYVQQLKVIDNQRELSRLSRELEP
Chain of Rap guanine nucleotide exchange factor 4 (Homo sapiens) (Q8WZA2 whole entry, looked up): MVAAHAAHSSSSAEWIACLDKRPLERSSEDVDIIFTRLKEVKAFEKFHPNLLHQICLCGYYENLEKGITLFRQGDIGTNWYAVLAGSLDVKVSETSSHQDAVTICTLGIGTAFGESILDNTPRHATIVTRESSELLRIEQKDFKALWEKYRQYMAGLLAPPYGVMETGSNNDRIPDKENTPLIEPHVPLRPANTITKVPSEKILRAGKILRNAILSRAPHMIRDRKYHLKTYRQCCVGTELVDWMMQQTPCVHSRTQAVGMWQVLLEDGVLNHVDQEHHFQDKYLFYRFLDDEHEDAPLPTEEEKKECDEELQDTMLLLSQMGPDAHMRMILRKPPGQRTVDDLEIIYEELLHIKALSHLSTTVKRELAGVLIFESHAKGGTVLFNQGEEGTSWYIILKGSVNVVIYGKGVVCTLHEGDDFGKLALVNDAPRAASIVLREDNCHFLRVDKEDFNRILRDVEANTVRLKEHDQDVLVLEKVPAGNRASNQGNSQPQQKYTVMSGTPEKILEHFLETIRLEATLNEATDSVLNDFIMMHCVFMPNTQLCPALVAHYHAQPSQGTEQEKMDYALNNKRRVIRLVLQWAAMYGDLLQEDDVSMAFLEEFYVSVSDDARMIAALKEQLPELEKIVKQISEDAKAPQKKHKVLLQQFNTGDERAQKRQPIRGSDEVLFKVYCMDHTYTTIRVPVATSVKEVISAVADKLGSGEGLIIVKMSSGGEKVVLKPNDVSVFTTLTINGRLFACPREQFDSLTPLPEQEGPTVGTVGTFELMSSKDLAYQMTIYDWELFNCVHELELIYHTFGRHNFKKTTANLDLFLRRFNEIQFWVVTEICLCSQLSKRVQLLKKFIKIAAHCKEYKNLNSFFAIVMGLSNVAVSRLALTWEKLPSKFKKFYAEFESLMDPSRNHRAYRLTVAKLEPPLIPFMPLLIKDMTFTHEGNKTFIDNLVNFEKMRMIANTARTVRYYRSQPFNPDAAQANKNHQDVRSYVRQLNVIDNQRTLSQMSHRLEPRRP
Chain of Nicotinamide N-methyltransferase (Homo sapiens) (P40261 whole entry, looked up): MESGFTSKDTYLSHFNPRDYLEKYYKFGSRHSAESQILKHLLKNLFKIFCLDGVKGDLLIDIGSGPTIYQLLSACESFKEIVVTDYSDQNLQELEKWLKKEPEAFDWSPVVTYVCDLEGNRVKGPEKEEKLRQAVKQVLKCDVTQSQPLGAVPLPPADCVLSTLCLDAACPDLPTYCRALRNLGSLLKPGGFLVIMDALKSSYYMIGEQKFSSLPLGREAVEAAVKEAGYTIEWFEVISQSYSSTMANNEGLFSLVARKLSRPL
Chain of Catechol O-methyltransferase (Homo sapiens) (P21964 whole entry, looked up): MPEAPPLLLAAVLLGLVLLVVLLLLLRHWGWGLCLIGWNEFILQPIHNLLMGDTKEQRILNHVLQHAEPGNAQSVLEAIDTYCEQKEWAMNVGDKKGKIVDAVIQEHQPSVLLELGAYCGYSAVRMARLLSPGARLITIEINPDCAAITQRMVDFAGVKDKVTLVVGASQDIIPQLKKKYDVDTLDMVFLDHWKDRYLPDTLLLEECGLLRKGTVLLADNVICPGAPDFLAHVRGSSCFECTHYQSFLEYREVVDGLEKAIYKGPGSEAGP

COc1cc(CCC2=NN=C(NC(=O)c3ccc(N4C[C@@H](C)N[C@@H](C)C4)cc3)C2)cc(OC)c1
Potency [1]: 5.78 µM (active) | Potency [2]: 5.78 µM (active)

CC(=O)NC[C@H]1CN(c2ccc(N3CCSCC3)c(F)c2)C(=O)O1
Potency [1]: inactive | Potency [2]: inactive

NC(=O)CCCSc1nc(N)nc(-c2c(Cl)cc3c4c(cccc24)COC3)n1
Potency [1]: 0.183 µM (active) | Potency [2]: 0.23 µM (active)

COc1cc(O)c2c(c1)/C=C/C[C@H](O)[C@H](O)C(=O)/C=C\C[C@H](C)OC2=O
Potency [1]: 2.06 µM (active) and 2.58 µM (active) | Potency [2]: 1.46 µM (active) and 1.83 µM (active)

CC1CCC/C=C/C(=O)c2c(O)cc(O)cc2CC(=O)O1 (stereo not given)
Potency [1]: 2.9 µM (active) | Potency [2]: 2.05 µM (active)

COC1=CC(=O)C[C@@H](C)[C@@]12Oc1c(Cl)c(OC)cc(OC)c1C2=O
Potency [1]: inactive | Potency [2]: inactive

C=C1C(=O)O[C@@H]2C[C@@]3(C)CCCC(=C)[C@]3(O)C[C@H]12
Potency [1]: 8.17 µM (active) | Potency [2]: 6.49 µM (active)

COC(CCc1ccc(O)cc1)CC(=O)CCc1ccc(O)cc1 (stereo not given)
Potency [1]: 5.67 µM (active) | Potency [2]: 8.98 µM (active)

O=C(O)CSc1cc(NS(=O)(=O)c2ccc(Br)cc2)c2ccccc2c1O
Potency [3]: 84.9 µM (active) | outcome [4]: inactive | Potency [5]: 47.8 µM (active) | outcome [6]: inactive

CC(=O)[C@H]1CC[C@H]2[C@@H]3CC=C4C[C@@H](OS(=O)(=O)O)CC[C@]4(C)[C@H]3CC[C@]12C
outcome [4]: inactive | outcome [7]: inactive | Potency [5]: inactive | outcome [6]: inactive

Cc1nnc(C[C@@H]2C=C(c3ccc(Cl)cc3)c3ccccc3-n3c(C)nnc32)o1
Potency [1]: 0.332 µM (active) | Potency [2]: 0.296 µM (active) | activity [8]: -1.31% | Potency [9]: inactive | activity [10]: -21% | activity [11]: 3.69%

Cc1ccc(CNc2ncnc3ccc(-c4ccc(CO)o4)cc23)o1
Potency [1]: 2.58 µM (active) | Potency [2]: 2.3 µM (active) | activity [8]: -5.85% | activity change, negative = inhibition [9]: -1.25% | activity [10]: -7.73% | activity [11]: -9.87%

COc1cc2c(NC3CCN(C(C)C)CC3)nc(N3CCC(F)(F)CC3)nc2cc1OCCCN1CCCC1
Potency [1]: 20.5 µM (active) | Potency [2]: 11.5 µM (active) | activity [8]: -11.2% | activity change, negative = inhibition [9]: -0.0366% | activity [10]: -8.4% | activity [11]: -0.61%

C[C@H](Oc1cc(-c2cnn(C3CCNCC3)c2)cnc1N)c1c(Cl)ccc(F)c1Cl
Potency [1]: 11.5 µM (active) | Potency [2]: 12.9 µM (active) | activity [8]: -64.7% | Potency [9]: 27.1 µM (active) | activity [10]: -75.2% | activity [11]: -61.8%

Cc1[nH]c2ccccc2c1CCNCc1ccc(/C=C/C(=O)NO)cc1
Potency [1]: 18.3 nM (active) and 52.5 nM (active) | Potency [2]: 18.3 nM (active) and 52.5 nM (active) | activity [8]: 16.3% | activity change, negative = inhibition [9]: -2.13% | activity [10]: -6% | activity [11]: -2.09%

C=C1C(=O)OC2/C=C(/C)C3=CC(=O)C(C)(CC(OC(=O)/C(C)=C/COC(C)=O)C12)O3 (stereo not given)
Potency [1]: 1.12 µM (active) | Potency [2]: 0.399 µM (active) | activity [8]: -88.1% | activity change, negative = inhibition [9]: 0.139% [at 29.8 µM] | activity [10]: 0.146% | activity [11]: -3.18%
